High-throughput results deposited in PubChem by Broad Institute.
A selection follows.
aSyn UTR act: Activators working through SNCA 5'UTR binding (MLPCN); 300,000 tested, 7.1% active; alpha-synuclein 5'UTR reporter, activators screen; activity score, % (tested at 7.5 µM), hits read low; AID 1814; in the data active = activity score below about -60%
Starred values were filed as active, the others as inactive.

SMILES	aSyn UTR act
CCOCCCNC(=O)c1cc2c(=O)n(CC)c3ccccc3c2s1	-79.9*
Cn1cccc1/C=C1\SC(=O)N(c2ccccc2)C1=O	-115.3*
O=C(NC1CCCCCC1)c1ccc(CN2CCOCC2)cc1	-122.2*
Cc1ccc(C)c(NC(=O)CSc2nccn2Cc2ccco2)c1	-77.5*
Nc1nc(NC(=O)c2ccco2)nn1-c1ccccc1	-65.7*
O=C(/C=C(/c1ccc(Cl)cc1)n1cncn1)c1ccccc1	-62.3*
C/C(=N\NC(=O)c1ccco1)c1ccc(NC(=O)c2ccccc2)cc1	-126.4*
Cc1cc(C)nc(Nc2n[nH]c(-c3ccccc3Cl)n2)n1	-141.2*
COc1cccc(C=Nc2ccccc2C(=O)Nc2ccccc2)c1O	-70.9*
Cc1nc2ccc(NC(=O)c3ccc(Br)o3)cc2s1	-185.7*
CCOC(=O)c1ccc(N/C=C2\CCCCC2=O)cc1	-127.1*
O=C(Nc1nccs1)c1ccc(COc2ccc(F)cc2)o1	-97.1*
CCOc1ccc(N(C(=O)c2ccccc2Cl)C2=NC(C)(C)CS2)cc1	-79.0*
CCCCSc1nnc(-c2ccc(C)cc2)n1C	-109.3*
COc1ccc(C(=O)Nc2ccc(N3CCN(C)CC3)cc2)cc1OC	-82.1*
Nc1c(-c2ccc(Cl)cc2)cnn1-c1cccc([N+](=O)[O-])c1	-133.8*
COC(=O)CSc1nc2cc(C)cc(C)c2cc1C#N	-180.1*
O=C(NCC1CCCO1)c1ccc2nc(N3CCCCC3)sc2c1 (stereo not drawn)	-193.9*
O=C(NCCc1ccccc1)c1cnc2n(c1=O)CCS2	-79.5*
Cc1nc2ccccc2c(=O)n1/N=C/c1ccccc1F	-101.5*
O=C(NC(NC(=S)N1CCOCC1)C(Cl)(Cl)Cl)c1ccc(Cl)cc1 (stereo not drawn)	66.1
C/C(=N\NC(=O)C(c1ccccc1)c1ccccc1)c1ccccn1	79.9
CCCCC(=O)NC(c1ccc(Cl)cc1Cl)c1ccc2cccnc2c1O (stereo not drawn)	91.6
CCCc1ccc(OCc2nc(-c3ccc(NC(=O)c4ccco4)cc3)no2)cc1	-119.2*
CCS(=O)(=O)Nc1cccc(-c2nc3cccnc3s2)c1	-62.0*
SMILES	aSyn UTR act
N/C(Cc1cccs1)=N\OC(=O)COc1ccc(Br)cc1Cl	-163.3*
O=C(NCc1ccco1)c1cc(-c2cccs2)on1	-297.4*
Clc1nc(-c2cccnc2)nc2scc(-c3ccccc3)c12	-134.3*
O=C(Nc1ccc(-n2ccc(C(F)(F)F)n2)cc1)c1cccs1	-175.6*
Cc1ccc(Nc2ncccc2C(=O)O)cc1C	-104.0*
OC(CNc1ncnc2sccc12)c1ccccc1 (stereo not drawn)	-97.0*
COc1cc(C(=S)N2CCCC2)ccc1OCc1ccccc1	-66.9*
N#C/C(=C/c1ccc(N2CCOCC2)o1)c1ccc(Br)cc1	-284.2*
CC(C)(C)N1C(=O)c2ccc(C(=O)Nc3nccs3)cc2C1=O	-156.2*
CCCc1cc(=O)n2c(nc3ccccc32)[nH]1	-66.4*
Cc1sc2ncnc(N/N=C/c3ccc(O)cc3)c2c1C	-63.6*
CCn1nnc(NC(=O)c2ccc(-c3ccc(Cl)cc3)o2)n1	-63.9*
Cc1cccc(NC(=O)c2cnc3sccn3c2=O)c1C	-124.3*
Cc1[nH]n(-c2ccccc2)c(=O)c1/C=N/Nc1nncc(-c2ccccc2)n1	91.2
O=C(Nc1ccccc1C(F)(F)F)c1cc2ccccc2o1	-209.4*
COc1cc(/C=N/Nc2ccc(F)cc2F)cc(OC)c1O	-63.3*
O=c1cc(/C=C/c2ccccc2)oc2ccccc12	-205.2*
c1cncc(-c2nc(-c3ccc4c(c3)OCCO4)cs2)c1	-93.8*
CCCS/C(N)=N/N=C/c1cc(C)ccc1O	-137.5*
O=C(N/N=C/c1ccccn1)c1c[nH]c2ccccc12	-79.0*
CC(C)(C)C(=O)N1CCN(c2ccc([N+](=O)[O-])cc2Cl)CC1	-64.4*
Cc1ccccc1C(=O)Nc1ccc(Br)c(C)n1	-112.6*
O=[N+]([O-])c1ccccc1NCCNc1ncc(C(F)(F)F)cc1Cl	-77.0*
O=C(Nc1ccccc1N1CCOCC1)c1ccc2ccccc2n1	-118.2*
COc1ccc(OC)c(N/C(C)=C/C(=O)c2ccccc2)c1	-112.7*
SMILES	aSyn UTR act
O=C(N/N=C/c1cccc([N+](=O)[O-])c1)c1c[nH]c2ccccc12	-124.3*
O=C(NCc1cccnc1)/C(=C/c1ccc(-c2ccc(Cl)cc2)o1)S(=O)(=O)c1ccccc1	-78.6*
O=C(CSc1ccccc1)N1CCc2ccccc21	-113.4*
COc1ccccc1C(=O)Nc1ccccc1SC(=O)c1ccccc1OC	-112.3*
Cc1ccc(S(=O)(=O)Nc2cccc(-c3ccc(N4CCCCCC4)nn3)c2)cc1	-124.6*
NC(N)=N/N=C/c1ccc(OCc2ccccc2)c(OCc2ccccc2)c1	106.1
CCOC(=O)C1=C(CSc2nc(-c3ccccc3)ccc2C#N)OC(N)=C(C#N)C1c1ccc(OC)cc1 (stereo not drawn)	-184.0*
COc1ccc(NS(=O)(=O)c2cc(C)ccc2C)cc1	-67.4*
O=c1oc(Nc2cccc(F)c2)nc2ccccc12	-64.2*
COc1ccc(NC(=O)Nc2ccc(N(C)C)cc2)cc1	-124.4*
CCCCSc1nnc(-c2c[nH]c3ccccc23)n1C	-135.4*
COC(=O)c1ccc(COc2ccc(/C=N/Nc3cccc(C(=O)O)c3)cc2)cc1	-84.4*
N#CC(C(=O)C12CC3CC(CC(C3)C1)C2)c1nc2ccccc2[nH]1 (stereo not drawn)	-73.7*
COc1ccc2c(c1)oc(=O)c1c3ccccc3[nH]c21	-277.2*
COc1ccc2cc[nH]c2c1	70.8
COc1cc(-c2cc3nc4ccccc4n3c(N)c2C#N)cc(OC)c1OC	45.4
CC(C)(C)C(=O)Cn1ncc(Br)c(Br)c1=O	-91.9*
CSc1nsc(SCC(=O)Nc2ccc(OC(C)=O)cc2)n1	-123.7*
COc1cc(C#CC#CCN2CCCCC2)ccc1O	-80.7*
CCOc1ccc2nc(N3CCCC(C(=O)N4CCN(CC)CC4)C3)sc2c1 (stereo not drawn)	-96.3*
CCCSc1nsc(NC(=O)CC)n1	-134.7*
CCOC(=O)C1(CCOC)CCN(Cc2nc(C(C)C)cs2)CC1	-66.9*
COc1ccc2nc(-c3ccccc3)cc(OC)c2c1	-106.5*
O=C(CSc1ccccc1)Nc1ccc2sccc2c1	-77.9*
CCOc1ccc(C(=O)NC(=S)Nc2ccccn2)cc1[N+](=O)[O-]	-103.9*
SMILES	aSyn UTR act
S=C(Nc1ccccc1)N1CCCCCCC1	-88.2*
CCc1ccc2c(c1)/C(=N/N(C)C(=S)NC)C(=O)N2	-70.9*
CCc1nnc(NC(=O)Nc2ccc(OC)cc2)s1	-162.1*
O=C(NNC(=S)Nc1ccccc1)c1ccc2ncccc2c1	-97.2*
C/C(=N\Nc1cccc2cccnc12)c1ccc[nH]1	-122.6*
COc1ccc2c(c1OC)C(=O)N1c3ccccc3COC21 (stereo not drawn)	-139.9*
Oc1cccc(/C=N/Nc2ccc(Cl)nn2)c1	-170.9*
COc1ccc(NC(=O)c2ccc3nc[nH]c3c2)cc1	-81.3*
Cc1ccccc1NC(=O)/C=C/c1cccs1	-118.6*
COc1ccc2nc(-c3ccccc3)[nH]c2c1	-70.7*
O=S(=O)(c1cccc(-c2nnc(SCc3nc4ccccc4s3)o2)c1)N1CCOCC1	-186.6*
COc1c(C)cccc1C(=O)Nc1ccc(CN2CCCCC2)cc1	-101.0*
CC(=O)Nc1ccc(NC(=O)c2cc(-c3cc(C)cc(C)c3O)n[nH]2)cc1	-108.2*
O=C(NCCSc1ccccc1)c1ccc(CN2CCOCC2)cc1	-126.2*
CCCOC(=O)c1ccc(NC(=O)CC(C)(C)C)cc1	-109.0*
Clc1cc(Cl)c2nc(N3CCOCC3)sc2c1	-156.3*
S=C(NCc1ccccn1)Nc1ccccc1	-85.7*
